Experimental findings from PubChem BioAssay (NCATS) are described below.

Experiment [1] concerns the target Lysosomal acid glucosylceramidase (Homo sapiens) (UniProt P04062). The experiment in a line: Glucocerebrosidase-p2 (AID 348; in the data active means potency below about 10 µM; further: potency means the concentration at half of the fitted maximal effect). As to conditions: purified GBA, blue fluorogenic substrate, 40 min. In outline: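 Normal human glucocerebrosidase (0.2 nM) with blue fluorogenic substrate (80 uM final) in citrate/phosphate pH 5.9 with 10mM sodium taurocholate, 0.01% tween-20; 40 min RT, NaOH/glycine stop; fluorescence Ex 365/Em 440; AC50 from a titration from 0.6 nM upwards.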

Experiment [2] in a line: AP1 Signaling Pathway (AID 357).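 Further: ME-180 reporter cells stimulated with EGF at its EC50 level; on the % scale 0 is the no-effect control and ±100 the full control effect.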 As to conditions: ME-180 AP-1-bla reporter, EGF-induced, beta-lactamase ratio, 5 h; at 7.69 µM (top of the series) unless noted. In outline: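 In this screen, ME-180 cells in Opti-MEM with 0.5% dialyzed FBS received EC50 EGF and compound titrations for 5 h. AP-1 reporter beta-lactamase was detected via CCF4 ratio, giving AC50 for positive and negative modulators.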

In experiment [3] the target is Cytochrome P450 1A2 (Homo sapiens) (UniProt P05177). The experiment in a line: p450-cyp1a2 (AID 410; calls by dose curve; further: potency means the concentration at half of the fitted maximal effect;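 on activity change, negative = inhibition: -100% = full effect of reference inhibitor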). As to conditions: recombinant CYP1A2, luciferin-ME demethylation, luminescence; series mostly up to 57 µM. The gist of the method:
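20nM CYP1A2, 100uM Luciferin-ME (=Km), 100mM KPO4; cpd 10 min RT; +NADPH regen, 60 min RT; stop/detect 20 min; luminescence. Normalized to furafylline 57 uM = full inhibition.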

A short description of experiment [4]: Stat Signaling Pathway (AID 446).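 Further: ME-180 cervical cancer cells given 40 pM IL-6 alongside compound; SIE-controlled beta-lactamase reporter measured as 460/530 nm FRET emission ratio; on the % scale 0 is the no-effect control and ±100 the full control effect.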 As to conditions: ME-180 (cervical carcinoma) SIE beta-lactamase reporter, IL-6 stimulated, 5 h; at 7.69 µM (top of the series) unless noted. The gist of the method:
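Emission at 460 and 530 nm (excitation 405 nm) reports SIE-controlled beta-lactamase in ME-180 cells. Cells received compound with 40 pM IL-6 for 5 hrs at 37 C; data scaled between 300 pM IL-6 and 125 nM JAK-inhibitor controls.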

The target in experiment [5] is Glucocorticoid receptor (Homo sapiens) (UniProt P04150). The experiment in a line: GR-GFP Redistribution (AID 450;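 active means compounds whose dose series gives a full or clear partial fitted curve of increased nuclear translocation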; further: potency means the concentration at half of the fitted maximal effect). As to conditions: U2OS GR-GFP nuclear translocation, laser cytometry, 2 h.
Experiment [6] shares this target. The experiment in a line: GR-EFC Redistribution (AID 451; calls by dose curve; further: potency means the concentration at half of the fitted maximal effect). As to conditions: CHO-K1 GR-EFC translocation, beta-gal luminescence, 2 h. In outline:
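CHO-K1 cells expressing nuclear EA and GR-ED fragments of b-gal; compounds titrated up to 46 uM final, 2 h at 37 C. GR nuclear translocation read as complemented b-gal luminescence after 1 h RT detection.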

The target in experiment [7] is Mitogen-activated protein kinase 10 (Mus musculus) (UniProt Q61831). The experiment in a line: JNK3 AlphaScreen Assay (AID 530).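 Further: kinase came from lysate of stimulated human HepG2 cells; signal reports phosphorylation of biotinylated GST-cJun 1-79 at Ser73 with 10 µM ATP; on the % scale 0 is the no-effect control and ±100 the full control effect.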 As to conditions: JNK3 lysate, c-Jun phosphorylation; series mostly up to 57.1 µM. The gist of the method:
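HepG2 lysate (IL-1b/TNFa pre-activated) + biotin-GST-cJun 1-79 + anti-pSer73 cJun; cpd titration, 15 min RT; ATP 10 uM start; Tris pH 7.6, MgCl2, DTT, vanadate; beads in EDTA buffer; AlphaScreen.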

For experiment [8], the target named is 3',5'-cyclic-AMP phosphodiesterase 4B (Homo sapiens) (UniProt Q07343). The experiment in a line: qHTS Assay for Inhibitors of PDE-IV (AID 607; active means well fitted activation curve with a large enough effect in the main read-out, with a control signal flat, not every such curve was filed as active; further: % of control where 0% means no effect). As to conditions: HEK293 ACTOne CNG channel cells, membrane potential fluorescence; series mostly up to 22.9 µM. The gist of the method:
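The readout is membrane depolarisation from a cAMP-sensing CNG channel, detected with a potential dye at ex 535/em 590. Cells were HEK293-derived (endogenous PDE-IV) at 1000 cells/well, titrated up to 22.9 uM final.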
(Quantitative high-throughput screening tests each substance at several concentrations.)

Experiment [9] deals with Cytochrome P450 3A4 (Homo sapiens) (UniProt P08684). The experiment in a line: qHTS Assay for Inhibitors and Substrates of Cytochrome P450 3A4 (AID 884; active means well fitted curve in the direction sought with a large enough effect; an effect the other way counts as inactive or inconclusive; further: potency means the concentration at half of the fitted maximal effect; nearly all actives have a fitted effect of over 50% in size). As to conditions: recombinant CYP3A4, Luciferin-PPXE luminescence; series mostly up to 57.1 µM. The gist of the method: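 Luminescent readout of luciferin produced by CYP3A4 (20 nM) dealkylation of Luciferin-PPXE, 25 uM (its KM). NADPH-driven reaction ran 60 min at RT after 10 min compound preincubation; data scaled to 57 uM ketoconazole as 100% inhibition.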

Experiment [10] has the same target. The experiment in a line: qHTS Assay for Activators of Cytochrome P450 3A4 (AID 885; active means well fitted curve in the direction sought with a large enough effect; an effect the other way counts as inactive or inconclusive; further: nearly all actives have a fitted effect of over 65% in size). As to conditions: recombinant CYP3A4, Luciferin-PPXE luminescence, 60 min; series mostly up to 57.1 µM. The gist of the method: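 Activators are scored by enhanced luminescence from CYP3A4 conversion of luciferin-PPXE (25uM, equal to KM) to luciferin, after 60 min at RT with an NADPH-regenerating system.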

Experiment [11] is described as follows: Confirmation and Secondary Assay for Modulators of Hemoglobin Beta Chain Splicing at IVS2 654 locus (AID 910; active means well fitted curve in the direction sought with a large enough effect; an effect the other way counts as inactive or inconclusive;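 further: HeLa cells stably carrying EGFP split by mutant beta-globin IVS2-654 intron; % of control where 0% means no effect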). As to conditions: HeLa EGFP-654 splicing reporter, GFP fluorescence, 48 h; series mostly up to 38.3 µM. In outline: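 HeLa cells stably expressing EGFP interrupted by β-globin IVS2-654 intron, seeded overnight in Opti-MEM/2% FCS, then treated 2 days at 37 °C. Restored splicing read as total peak GFP intensity per well by laser scanning cytometry (488 nm excitation, 500–520 nm emission); 500 nM antisense PNA as control.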

Experiment [12] can be described thus: Confirmation and Secondary Assay for Modulators of Hemoglobin Beta Chain Splicing at IVS2 705 locus (AID 930; active means well fitted curve in the direction sought with a large enough effect; an effect the other way counts as inactive or inconclusive;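 further: HeLa cells stably expressing the EGFP-705 splicing reporter; GFP fluorescence per well restored by corrected splicing of the IVS2-705 intron in EGFP; % of control where 0% means no effect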). As to conditions: HeLa EGFP-705 splicing reporter, GFP fluorescence, 48 h; series mostly up to 38.3 µM. In outline:
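HeLa IVS2-705 EGFP reporter cells, 500/well, compound 2 d at 37C; correct splicing yields fluorescent EGFP. Control: 500 nM antisense PNA. Read-out: total peak GFP intensity.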

Experiment [13] can be described thus: qHTS Assay for Lipid Storage Modulators (AID 1519; calls by dose curve). As to conditions: Drosophila S3 cells, BODIPY lipid droplet/cell ratio, laser cytometry, cells loaded with oleic acid; for activity change, negative = inhibition: at 57.5 µM (top of the series). The gist of the method: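 Cells seeded at 5,000 per well were treated with compounds over a concentration series and loaded with oleic acid (400 uM, as added). Lipid droplet fluorescence (488 nm excitation, 500-530 nm channel) was read by laser-scanning cytometry and normalized to 20 uM Triacsin C.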

Experiment [14] can be described thus: Primary qHTS for small molecule stabilizers of the endoplasmic reticulum resident proteome: Secreted ER Calcium Modulated Protein (SERCaMP) assay (AID 1508630; active means well fitted curve in the direction sought with a large enough effect; an effect the other way counts as inactive or inconclusive; further: on the % scale 0 is the no-effect control and ±100 the full control effect). As to conditions: SH-SY5Y GLuc-SERCaMP (Gaussia luciferase released on ER calcium loss) secretion, thapsigargin, luminescence; series mostly up to 38.4 µM. The gist of the method:
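The SH-SY5Y reporter protocol was run at 3 concentrations up to 38.3 uM (primary) or 11 concentrations (follow-up): 16 h compound, 100 nM thapsigargin for 4 h, then extracellular luciferase luminescence.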

Experiment [15] addresses Cytochrome P450 2D6 (Homo sapiens) (UniProt P10635). The experiment in a line: qHTS Assay for Inhibitors and Substrates of Cytochrome P450 2D6 (AID 891; active means well fitted curve in the direction sought with a large enough effect; an effect the other way counts as inactive or inconclusive; further: potency means the concentration at half of the fitted maximal effect; nearly all actives have a fitted effect of over 60% in size). As to conditions: recombinant CYP2D6, luciferin-ME EGE luminescence; series mostly up to 57.1 µM. The gist of the method:
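Luminescent read-out of luciferin formed by 5 nM human CYP2D6 demethylating 30 uM Luciferin-ME EGE (Km level) over 60 min at room temperature after NADPH regeneration addition. Data normalized to full inhibition by 1.43 uM quinidine.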

Experiment [16] concerns the target Ubiquitin carboxyl-terminal hydrolase 1 (Homo sapiens) (UniProt O94782). The experiment in a line: Inhibitors of USP1/UAF1: Pilot qHTS (AID 504865; active means well fitted curve in the direction sought with a large enough effect; an effect the other way counts as inactive or inconclusive;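 further: rhodamine fluorescence freed from ubiquitin-rhodamine substrate followed over time; top concentration of the series differs between compounds; on the % scale 0 is the no-effect control and ±100 the full control effect; nearly all actives have a fitted effect of over 35% in size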). As to conditions: purified USP1/UAF1, Ub-rhodamine cleavage fluorescence; series mostly up to 54.9 µM. The gist of the method:
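1nM USP1/UAF1 + cpd, 15 min RT; start w/ Ub-Rho 150nM final; kinetic FL 480/540 nm, 6 reads q60 s. Buffer 50mM HEPES pH 7.8, 0.5mM EDTA, 1mM TCEP, 0.01% Tween-20, 0.1 mg/ml BSA.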

The nature of experiment [17]: NFAT Signaling Pathway (AID 444). As to conditions: Jurkat NFAT-bla M1, carbachol, beta-lactamase ratio, 5 h; at 7.69 µM (top of the series) unless noted. In outline: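 Jurkat cells with NFAT-driven β-lactamase reporter and co-expressed M1 receptor, stimulated with carbachol (final 1 uM, ~EC50), compound titration, 5 h at 37 °C. CCF4 loaded 1 h at RT; 460/530 nm ratio gave %activity and AC50.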

[18] abbreviates: measured here: cell count channel max response.
Where [19] appears, read: measured here: lipid channel max response.

Each structure is given as a SMILES string. Results filed as inconclusive are left out. Calls of active or inactive are those of the source. Unless noted, the call rests on the fitted dose curve; in most records, active means well fitted curve in either direction with a large enough effect (not every such curve was filed as active); inconclusive means small, poorly fitted or top-dose-only effect, or another doubt; inactive means flat fitted curve, though single readings scatter.

Lysosomal acid glucosylceramidase (Homo sapiens), sequence (P04062 whole entry, looked up): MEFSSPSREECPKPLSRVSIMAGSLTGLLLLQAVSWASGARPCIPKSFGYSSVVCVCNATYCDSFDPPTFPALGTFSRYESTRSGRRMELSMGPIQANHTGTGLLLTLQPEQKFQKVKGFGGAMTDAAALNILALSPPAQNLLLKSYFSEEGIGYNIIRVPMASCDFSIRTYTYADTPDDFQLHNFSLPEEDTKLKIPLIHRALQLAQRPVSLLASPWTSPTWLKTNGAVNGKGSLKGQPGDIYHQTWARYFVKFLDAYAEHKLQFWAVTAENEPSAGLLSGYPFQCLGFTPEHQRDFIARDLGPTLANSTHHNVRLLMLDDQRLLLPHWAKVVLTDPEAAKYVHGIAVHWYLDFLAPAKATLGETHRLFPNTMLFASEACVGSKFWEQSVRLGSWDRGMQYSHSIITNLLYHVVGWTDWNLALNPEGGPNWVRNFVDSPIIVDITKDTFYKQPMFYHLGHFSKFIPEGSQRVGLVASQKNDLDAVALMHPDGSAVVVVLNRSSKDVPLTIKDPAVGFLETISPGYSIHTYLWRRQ
Cytochrome P450 3A4 (Homo sapiens), sequence (P08684 whole entry, looked up): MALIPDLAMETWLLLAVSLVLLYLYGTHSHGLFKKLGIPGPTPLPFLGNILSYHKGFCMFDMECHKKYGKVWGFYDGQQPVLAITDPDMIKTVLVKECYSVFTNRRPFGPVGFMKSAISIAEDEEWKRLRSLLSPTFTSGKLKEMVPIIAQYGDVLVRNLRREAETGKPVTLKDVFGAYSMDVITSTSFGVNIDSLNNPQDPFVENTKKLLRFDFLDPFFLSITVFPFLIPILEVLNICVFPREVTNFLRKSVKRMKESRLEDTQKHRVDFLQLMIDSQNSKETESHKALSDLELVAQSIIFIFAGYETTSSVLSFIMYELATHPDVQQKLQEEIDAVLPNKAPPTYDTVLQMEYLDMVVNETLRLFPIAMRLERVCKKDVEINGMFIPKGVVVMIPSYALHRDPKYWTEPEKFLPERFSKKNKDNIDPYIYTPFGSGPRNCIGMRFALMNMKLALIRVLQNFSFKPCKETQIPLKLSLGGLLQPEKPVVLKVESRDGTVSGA
3',5'-cyclic-AMP phosphodiesterase 4B (Homo sapiens), sequence (Q07343 whole entry, looked up): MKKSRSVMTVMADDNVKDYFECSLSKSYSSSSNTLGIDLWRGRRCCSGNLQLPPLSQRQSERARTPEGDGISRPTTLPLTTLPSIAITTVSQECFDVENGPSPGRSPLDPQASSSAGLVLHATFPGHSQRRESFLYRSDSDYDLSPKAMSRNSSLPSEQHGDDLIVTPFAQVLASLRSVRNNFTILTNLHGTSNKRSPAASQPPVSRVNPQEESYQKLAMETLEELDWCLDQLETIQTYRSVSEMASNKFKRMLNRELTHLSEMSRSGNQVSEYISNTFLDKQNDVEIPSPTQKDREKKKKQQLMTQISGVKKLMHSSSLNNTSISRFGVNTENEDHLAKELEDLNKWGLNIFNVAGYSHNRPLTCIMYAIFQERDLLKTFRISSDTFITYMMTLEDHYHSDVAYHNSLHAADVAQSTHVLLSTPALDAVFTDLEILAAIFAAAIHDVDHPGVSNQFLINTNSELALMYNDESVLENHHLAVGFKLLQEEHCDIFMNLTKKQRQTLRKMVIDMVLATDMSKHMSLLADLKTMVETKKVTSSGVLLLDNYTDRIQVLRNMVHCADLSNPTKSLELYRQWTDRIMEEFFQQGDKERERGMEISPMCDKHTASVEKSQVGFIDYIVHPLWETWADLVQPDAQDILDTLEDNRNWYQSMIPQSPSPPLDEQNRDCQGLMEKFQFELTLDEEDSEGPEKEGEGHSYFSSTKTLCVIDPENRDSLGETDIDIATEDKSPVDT
Cytochrome P450 1A2 (Homo sapiens), sequence (P05177 whole entry, looked up): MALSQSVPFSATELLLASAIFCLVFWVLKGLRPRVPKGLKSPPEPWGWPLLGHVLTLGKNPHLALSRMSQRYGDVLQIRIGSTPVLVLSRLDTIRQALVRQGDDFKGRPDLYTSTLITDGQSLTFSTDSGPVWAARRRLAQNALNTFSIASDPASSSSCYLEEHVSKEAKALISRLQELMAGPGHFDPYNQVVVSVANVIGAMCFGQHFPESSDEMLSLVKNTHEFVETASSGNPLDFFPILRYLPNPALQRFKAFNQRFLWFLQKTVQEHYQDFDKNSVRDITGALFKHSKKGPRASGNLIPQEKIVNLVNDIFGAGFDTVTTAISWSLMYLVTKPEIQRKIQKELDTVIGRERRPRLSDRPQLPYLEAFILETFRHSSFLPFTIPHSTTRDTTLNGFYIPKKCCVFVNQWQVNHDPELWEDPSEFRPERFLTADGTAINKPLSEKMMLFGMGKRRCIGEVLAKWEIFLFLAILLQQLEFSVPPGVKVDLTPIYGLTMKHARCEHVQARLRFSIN
Glucocorticoid receptor (Homo sapiens), sequence (P04150 whole entry, looked up): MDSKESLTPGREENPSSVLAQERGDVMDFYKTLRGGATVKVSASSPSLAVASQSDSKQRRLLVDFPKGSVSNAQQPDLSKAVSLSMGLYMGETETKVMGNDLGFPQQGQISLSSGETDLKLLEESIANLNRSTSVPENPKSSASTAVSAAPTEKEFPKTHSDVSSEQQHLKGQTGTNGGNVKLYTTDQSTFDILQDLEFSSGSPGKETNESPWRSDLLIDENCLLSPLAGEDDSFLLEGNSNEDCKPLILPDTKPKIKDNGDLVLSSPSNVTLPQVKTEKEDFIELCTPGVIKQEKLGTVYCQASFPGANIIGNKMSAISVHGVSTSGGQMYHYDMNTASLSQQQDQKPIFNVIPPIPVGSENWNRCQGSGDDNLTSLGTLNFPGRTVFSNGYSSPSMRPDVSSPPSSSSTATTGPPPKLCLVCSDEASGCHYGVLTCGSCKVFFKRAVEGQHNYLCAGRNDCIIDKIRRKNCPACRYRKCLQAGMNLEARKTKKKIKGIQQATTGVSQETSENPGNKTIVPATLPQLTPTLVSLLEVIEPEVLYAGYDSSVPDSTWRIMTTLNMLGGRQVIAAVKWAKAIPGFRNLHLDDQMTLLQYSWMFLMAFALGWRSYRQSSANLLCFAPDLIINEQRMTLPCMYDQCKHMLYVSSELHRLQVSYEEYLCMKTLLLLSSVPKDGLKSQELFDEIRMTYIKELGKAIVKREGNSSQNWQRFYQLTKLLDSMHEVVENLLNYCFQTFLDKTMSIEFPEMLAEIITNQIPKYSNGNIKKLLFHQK
Cytochrome P450 2D6 (Homo sapiens), sequence (P10635 whole entry, looked up): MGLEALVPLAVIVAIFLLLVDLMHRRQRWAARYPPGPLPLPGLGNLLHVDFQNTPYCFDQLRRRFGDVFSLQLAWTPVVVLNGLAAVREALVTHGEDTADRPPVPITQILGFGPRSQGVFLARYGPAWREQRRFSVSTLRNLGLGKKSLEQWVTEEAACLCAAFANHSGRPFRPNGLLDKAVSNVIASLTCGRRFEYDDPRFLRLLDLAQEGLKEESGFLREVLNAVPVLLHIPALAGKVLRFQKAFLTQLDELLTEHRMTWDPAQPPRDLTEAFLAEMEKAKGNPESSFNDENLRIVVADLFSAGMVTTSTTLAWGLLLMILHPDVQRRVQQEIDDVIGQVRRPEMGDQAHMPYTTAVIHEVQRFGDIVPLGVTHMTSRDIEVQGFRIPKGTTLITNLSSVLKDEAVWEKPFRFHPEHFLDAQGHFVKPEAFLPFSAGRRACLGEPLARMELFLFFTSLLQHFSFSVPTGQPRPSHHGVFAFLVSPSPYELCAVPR
Ubiquitin carboxyl-terminal hydrolase 1 (Homo sapiens), sequence (O94782 whole entry, looked up): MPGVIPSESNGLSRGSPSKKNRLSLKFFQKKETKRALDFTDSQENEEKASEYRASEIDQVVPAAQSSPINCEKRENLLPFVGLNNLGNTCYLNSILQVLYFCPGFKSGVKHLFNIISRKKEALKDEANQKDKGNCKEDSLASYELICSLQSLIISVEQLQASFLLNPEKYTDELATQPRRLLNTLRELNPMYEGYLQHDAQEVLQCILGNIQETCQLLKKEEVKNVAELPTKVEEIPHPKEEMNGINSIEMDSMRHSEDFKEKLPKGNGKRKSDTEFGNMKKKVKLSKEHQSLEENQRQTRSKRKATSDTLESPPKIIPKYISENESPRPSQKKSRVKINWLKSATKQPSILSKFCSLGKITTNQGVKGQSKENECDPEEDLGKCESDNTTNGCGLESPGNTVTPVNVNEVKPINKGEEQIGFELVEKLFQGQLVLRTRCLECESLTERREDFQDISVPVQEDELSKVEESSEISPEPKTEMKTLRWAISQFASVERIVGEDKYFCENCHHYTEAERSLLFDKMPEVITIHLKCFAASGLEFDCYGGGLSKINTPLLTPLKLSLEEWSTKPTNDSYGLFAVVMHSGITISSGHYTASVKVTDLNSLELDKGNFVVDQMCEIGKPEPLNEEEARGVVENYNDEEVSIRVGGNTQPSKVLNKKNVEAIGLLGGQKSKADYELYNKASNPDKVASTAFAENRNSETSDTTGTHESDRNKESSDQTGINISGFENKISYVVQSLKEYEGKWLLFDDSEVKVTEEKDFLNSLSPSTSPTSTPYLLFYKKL

Turning to `Cc1ccccc1-c1cncnc1N(C)Cc1ccco1`, the Potency in experiment [1] is > 11.4 µM (inactive); in experiment [3], 15.8 µM (active); in experiment [5], > 46 µM (inactive); in experiment [6], > 46 µM (inactive); in experiment [9] it was 1.58 µM (active). Also, the activity change, negative = inhibition was -3.79% (inactive) in experiment [2] and 8.25% (inactive) in experiment [13]. Also, in [4], the activity, negative = inhibition was 11.8% (inactive). For the same molecule, the result in [7], in experiment [11] and in experiment [12] was inactive. Moreover, the Potency result in experiment [8], in [10] and in experiment [14] was “inactive” in each case. The max response in experiment [13] (setting [18]) was -7.61%; in experiment [13] (setting [19]) it was 2.41%.
In the case of `Cc1noc(C)c1C(=O)N1CCC2(CCN(C(=O)NC(C)C)CC2)CC1`, the Potency in experiment [1] was > 11.4 µM (inactive); in experiment [3] it was 5.01 µM (active); in experiment [6], > 46 µM (inactive). For the same molecule, the activity change, negative = inhibition was -3.73% (inactive) in [2] and 4.44% (inactive) in experiment [13]. Also, in experiment [4], the activity, negative = inhibition was 3.31% (inactive). The outcome in [7] was inactive. The max response in [13] (setting [18]) came to 4.63%; in experiment [13] (setting [19]), 11.9%. Moreover, the Potency result in experiment [14] was “inactive”.
Turning to `CC(C)NC(=O)N1CCCC2(CCN(C(=O)c3cc(C(F)(F)F)cc(C(F)(F)F)c3)CC2)C1`, the Potency is > 11.4 µM (inactive) in experiment [1] and > 46 µM (inactive) in experiment [6]. Further, the activity change, negative = inhibition in experiment [2] was -19.4% (inactive); in experiment [13], -6.13% (inactive). Besides, the Potency entry in experiment [3], in experiment [8], in [10] and in experiment [14] was “inactive” in each case. The activity, negative = inhibition in experiment [4] was -13.3% (inactive). In addition, the result in [7] was inactive. Also, the max response in [13] (setting [18]) is 16.6%; in experiment [13] (setting [19]), 12%.
Regarding `CN(C)Cc1ccccc1-c1nc(N2CCOCC2)c2ccccc2n1`, the Potency in experiment [1] is > 11.4 µM (inactive); in experiment [3], 20 µM (active); in experiment [5] it was > 46 µM (inactive); in experiment [6], > 46 µM (inactive); in [15] it was 7.94 µM (active). Besides, the activity change, negative = inhibition in experiment [2] was 25.9% (inactive); in [13], 5.13% (inactive). In [4], the activity, negative = inhibition was 27.7% (inactive). For the same molecule, the call in experiment [7], in experiment [11] and in experiment [12] was inactive. Also, the Potency entry in experiment [10], in experiment [16] and in experiment [14] was “inactive” each time. Besides, the max response in [13] (setting [18]) is 11.7%; in [13] (setting [19]), 18.4%.
With `O=C(c1ccncc1)N1CCC2(CC1)CN(c1ncccn1)C2`, the results for the Potency in experiment [1], in [3] and in experiment [6] were > 11.4 µM (inactive), 6.31 µM (active) and > 46 µM (inactive), respectively. Moreover, the results for the activity change, negative = inhibition in experiment [2] and in experiment [13] were 7.49% (inactive) and 0.437% (inactive), respectively. In [4], the activity, negative = inhibition was -10.2% (inactive). Moreover, the call in [7] was inactive. In addition, the Potency entry in experiment [8] and in experiment [14] was “inactive” each time. In addition, the max response in [13] (setting [18]) came to 22.4%; in experiment [13] (setting [19]) it was 23.6%.
In the case of `O=C(Nc1ccccc1)N1CCC2(CC1)CCN(S(=O)(=O)c1ccccc1)CC2`, the results for the Potency in experiment [1], in experiment [3] and in experiment [6] were > 11.4 µM (inactive), 7.94 µM (active) and > 46 µM (inactive), respectively. The activity change, negative = inhibition is -0.036% (inactive) in experiment [2], 21.1% (inactive) in experiment [17] and 3.55% (inactive) in experiment [13]. Further, the molecule was called inactive in experiment [7]. The Potency entry in [8], in [10] and in experiment [14] was “inactive” each time. Moreover, the max response is -0.439% in experiment [13] (setting [18]) and 7.34% in experiment [13] (setting [19]).
With `O=C(Nc1ccccc1)N1CC2(CCN(C(=O)c3ccncc3)CC2)C1`, the Potency in [1] is > 11.4 µM (inactive); in experiment [3] it was 10 µM (active); in [6], > 46 µM (inactive). For the same molecule, the activity change, negative = inhibition in experiment [2] is 12.1% (inactive); in [17], 7.64% (inactive); in experiment [13] it was 3.73% (inactive). In addition, in experiment [7], the call was inactive. Besides, the Potency entry in experiment [8], in [10] and in experiment [14] was “inactive” throughout. Besides, the max response in [13] (setting [18]) was -8.48%; in [13] (setting [19]), -2.29%.
